Screening data deposited in PubChem BioAssay by several laboratories.
A selection: hits, their analogues and other compounds. The true share with any hit is near 2.9%.
ERb SRC1 inh – inhibitors of ERβ-SRC1 coactivator interaction, primary screen, biochemical, TR-FRET, ERβ LBD, SRC-1 peptide; Estrogen receptor beta (Homo sapiens), Q92731; TR-FRET ER-beta LBD / SRC1-Cy5 peptide binding; receptor agonist-loaded with 1 µM estradiol; inhibition, % at 25.6 µM; hit rate 1.3% among 86,000; AID 633, 2007;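 active means compounds whose percent inhibition of the receptor-coactivator binding signal exceeds about 50% in the single-dose screen, limit read from the data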;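 further: 0% = receptor plus peptide wells without compound and 100% = peptide-only wells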
Target sequence (Q92731 whole entry, looked up, the tested form may be a part): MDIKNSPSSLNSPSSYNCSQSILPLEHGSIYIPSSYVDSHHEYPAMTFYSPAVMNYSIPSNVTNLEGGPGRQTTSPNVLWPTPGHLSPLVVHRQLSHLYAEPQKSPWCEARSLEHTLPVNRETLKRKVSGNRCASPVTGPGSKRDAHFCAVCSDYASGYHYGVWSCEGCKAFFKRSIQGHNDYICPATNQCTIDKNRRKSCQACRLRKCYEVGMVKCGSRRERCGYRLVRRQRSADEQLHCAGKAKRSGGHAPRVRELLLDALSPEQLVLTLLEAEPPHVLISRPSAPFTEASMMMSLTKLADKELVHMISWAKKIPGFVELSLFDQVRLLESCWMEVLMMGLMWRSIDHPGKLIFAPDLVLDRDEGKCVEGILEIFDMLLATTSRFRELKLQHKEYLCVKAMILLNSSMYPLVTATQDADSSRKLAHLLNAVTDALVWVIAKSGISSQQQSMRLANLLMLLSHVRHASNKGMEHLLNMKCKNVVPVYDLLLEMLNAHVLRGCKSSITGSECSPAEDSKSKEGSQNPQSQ
F-actin modifier – modifiers of F-actin cytoskeleton organization, primary screen, imaging, HUVEC, phalloidin staining, high-content imaging | inhibition, % at 2 µM | AID 836, 2007 | HUVEC TNFa F-actin phalloidin imaging | hit rate 0.18% among 91,000;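 active means inhibition above the batch mean plus 3 SD and confirmed as a hit by visual image inspection, cut at about 30% in these data, passing the limit was not always enough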
ERa coact pot – enhancers of ERα–SRC-1 coactivator binding, primary screen, biochemical, TR-FRET, ERα LBD, low estradiol; Estrogen receptor (Homo sapiens), P03372; TR-FRET ERalpha-LBD/SRC-Cy5 coactivator binding, 2 h; 100 = basal binding, no effect; coactivator binding (% of control), % at 25.6 µM; hit rate 1.3% among 86,000; AID 639, 2007; in the data active means activity above about 200%;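 further: binding measured in presence of low estradiol as agonist stimulus; 0% = peptide alone without receptor and 100% = receptor with peptide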
E-sel TNF inh – E-selectin induction blockers in HUVEC – imaging, immunofluorescence, high content, primary screen. HUVEC TNFa-induced E-selectin immunofluorescence. inhibition, % at 2 µM. hit rate 0.71% among 120,000. AID 1246, 2008;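 active means inhibition above the batch mean plus 3 SD, and confirmed as a hit on visual image review, cut at about 43% in these data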;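 further: 0% = TNF-stimulated DMSO wells and 100% = unstimulated control wells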
Candida biofilm – clotrimazole potentiators killing Candida biofilms, primary screen, with clotrimazole, Alamar Blue; C. albicans biofilm + clotrimazole; hit rate 0.14% among 85,000; inhibition, % at 6 µM; AID 834, 2007;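 active means inhibition above 20%; inactive means inhibition below 20%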;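 further: preformed 24 hr biofilms exposed to compound for 48 hr; 0% = biofilm without compound and 100% = blank killed by clotrimazole plus chlorhexidine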
ERa coact inh – ERα–SRC-1 coactivator interaction inhibitors, primary screen, biochemical, TR-FRET, ERα LBD, estradiol-bound; Estrogen receptor (Homo sapiens), P03372; TR-FRET ER-alpha LBD / SRC-1 peptide; inhibition, % at 25.6 µM; hit rate 1.7% among 86,000; in the data active means inhibition above about 50%;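 further: 0% = receptor plus peptide control and 100% = peptide only without receptor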
An asterisk follows results filed as active; nt = no result given; [ ] = dose if it differs, or a comment.

SMILES	ERb SRC1 inh	F-actin modifier	ERa coact pot	E-sel TNF inh	Candida biofilm	ERa coact inh
CC(c1ccco1)N(C(=O)c1ccc(Cl)s1)c1ccccn1 (stereo not given)	0.6	-5.2	104.4	nt	nt	-4.5
CCCc1nc2sc3c(SCC(=O)NCc4ccco4)ncnc3c2c2c1CCC2	48.5	nt	254.9*[fluorescence artefact?]	nt	7.4	43.7
COc1ccc(NC(=O)CSc2nc3c(c(=O)n2-c2ccc(C)cc2)SCC3)c(OC)c1	-6.6	nt	117.9	-8.7	-1.2	1.6
O=C(NC1CCCCC1)C(c1cccs1)N(C(=O)c1ccco1)c1ccc2c(c1)OCCO2 (stereo not given)	-4.9	-28.5	101.1	60.1*	7.0	0.3
CCOc1ccc(-n2nc3ccc(NC(=O)c4ccc5c(c4)OCCO5)cc3n2)cc1	21.1	19.2	56.6	8.2	3.0	38.0
COc1ccc(OC)c2c(C)cc(N3CCCN(C)CC3)nc12	-11.6	-6.4	109.2	1.3	3.9	-0.6
CCn1c(SCc2nc3ccccc3[nH]2)nnc1-c1ccncc1	2.4	7.1	94.0	-1.1	5.3	-0.3
COC(=O)c1ccc(OC(=O)c2ccc(OCc3c(C)noc3C)c(OC)c2)cc1	48.8	nt	280.0*[fluorescence artefact?]	nt	3.0	50.8*[fluorescence artefact?]
COc1ccc(CCn2cnc(=O)c(C#N)c2C)cc1OC	nt	nt	nt	-12.2	nt	nt
O=C(NNC(=O)c1ccccc1-n1cccc1)c1ccc(Cl)c(Cl)c1	nt	13.2	nt	3.7	nt	nt
COC(=O)c1ccc(NC(=O)c2cn(-c3ccccc3)nc2-c2ccncc2)cc1	nt	-7.3	nt	27.4	nt	nt
CCCCCc1nnc(NC(=O)Cc2cccs2)s1	82.0*	-3.2	20.2	24.1	-0.9	94.2*[fluorescence artefact?]
Cc1nnc(SCC(=O)N2CC(=O)Nc3ccccc32)n1C	7.7	1.9	91.4	64.0*	0.7	-3.9
Cc1ccccc1NC(=O)c1cccc2nccnc12	1.2	2.8	92.7	-10.0	7.4	1.9
O=C(O)C1CCCCC1C(=O)Nc1ccc(Cl)cc1Cl (stereo not given)	-8.9	-1.3	124.6	11.3	9.4	-4.3
Cc1cccc(-c2c3c(=O)n(C)c(=O)n(C)c3c3c(C)cc(C)nn23)c1	-9.6	nt	119.3	nt	8.0	-5.2
COc1ccc(C(=O)NC(=O)Nc2cc(C)ccn2)cc1	-20.5	-13.5	210.0*	nt	7.9	16.6
Nc1c(-c2ccccc2)cnn1-c1ccc(C(=O)O)cc1	-16.8	-17.5	103.3	3.5	3.0	-18.7
CC(C)CSc1nc2c(c(=O)[nH]c(=O)n2C)n1CC(O)COc1cccc2ccccc12 (stereo not given)	56.0*	-45.5	75.4	-16.5	-0.7	13.0
NC1=NC2(CCCCCC2)n2c(nc3ccccc32)N1	-5.8	1.0	25.6	-4.1	8.0	64.8*[fluorescence artefact?]
O=C(C(Cc1ccccc1)n1cccc1)N1CCCCCC1 (stereo not given)	-6.8	17.5	116.6	nt	20.6*	-7.5
Cn1cc(NC(=O)c2cc(NC(=O)c3cc(NC=O)cn3C)cn2C)cc1C(=O)NCCC(=N)N	71.1*	nt	43.9	nt	-5.4	60.6*
Cc1ccc(C)c2[nH]c(=O)c(C(c3nnnn3Cc3ccccc3)N3CCc4ccccc4C3)cc12 (stereo not given)	49.6	23.5	293.8*[fluorescence artefact?]	18.9	1.1	51.5*[fluorescence artefact?]
CCOC(=O)c1c(C)[nH]c(C(=O)CSc2nnnn2-c2ccccc2)c1C	57.8*[fluorescence artefact?]	nt	205.5*[fluorescence artefact?]	-11.0	6.2	57.7*[fluorescence artefact?]
C/C(N)=C(/C#N)C(=O)CSc1nnc(-c2ccc(OC(F)F)cc2)o1	62.4*	-7.6	57.8	2.3	1.0	56.4*
CC(C)CO/C(=N/S(=O)(=O)c1ccccc1)c1ccccc1	-1.6	-0.9	94.0	25.5	72.7*	-0.6
CNS(=O)(=O)c1cccc(C(=O)OCC(=O)N2CCc3ccccc3C2)c1	-35.2	2.1	112.4	10.7	4.2	-1.3
CCc1ccc(S(=O)(=O)NCCc2cn3cccc(C)c3n2)s1	nt	nt	nt	-18.6	nt	nt
CCOC(=O)COc1c(OC)cc(Cl)cc1C1NC(=O)NC(C)=C1C(C)=O (stereo not given)	59.8*[fluorescence artefact?]	2.3	88.2	-20.0	-3.1	56.8*[fluorescence artefact?]
